# Measurements published in publication PMC7862700, “An all-to-all approach to the identification of sequence-specific readers for epigenetic DNA modifications on cytosine”.
# What was measured:
# Experiment in all cases: DAPPL (digital affinity profiling via proximity ligation, sequencing); 10 mM Tris-HCl pH 7.5, 50 mM NaCl, 1 mM DTT, 4% glycerol, room temperature, 30 min; GST-TFs on glutathione beads, 16-mer random dsDNA library, 0.1% formaldehyde crosslink after washing; high values mean tight binding
# Conditions in all cases: protein: recombinant; tags: N-terminal GST; dsDNA, one strand shown
# [1] = biological target: T1, FEV (Homo sapiens, UniProt Q99581 1-238)
# T1 sequence: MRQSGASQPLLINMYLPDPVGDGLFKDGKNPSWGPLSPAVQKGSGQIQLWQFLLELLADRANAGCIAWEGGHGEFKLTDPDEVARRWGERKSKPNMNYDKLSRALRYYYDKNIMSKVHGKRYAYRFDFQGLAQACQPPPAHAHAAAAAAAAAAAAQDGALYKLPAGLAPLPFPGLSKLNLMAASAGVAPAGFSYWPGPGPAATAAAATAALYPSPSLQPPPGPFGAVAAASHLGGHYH
# Method in brief: (§1)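 The binding signal reported is, for every hexamer, its read frequency for a factor over its read frequency for the tag-only sample. Reads came from pools of yeast-expressed, GST-fused human transcription factors on glutathione beads, barcoded with DNA and mixed with that sample, which were incubated with 200 nmole of a random double-stranded 16-mer DNA library in Tris/NaCl/DTT/glycerol buffer at room temperature for 30 min. After washing, the pools were crosslinked with 0.1% formaldehyde, proximity-ligated with BsaI/T4 ligase for 1 h at 37 °C, PCR-amplified and sequenced on an Illumina NextSeq500.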
# [2] = biological target: T2, ELK4 (Homo sapiens, UniProt P28324-2 1-405)
# T2 sequence: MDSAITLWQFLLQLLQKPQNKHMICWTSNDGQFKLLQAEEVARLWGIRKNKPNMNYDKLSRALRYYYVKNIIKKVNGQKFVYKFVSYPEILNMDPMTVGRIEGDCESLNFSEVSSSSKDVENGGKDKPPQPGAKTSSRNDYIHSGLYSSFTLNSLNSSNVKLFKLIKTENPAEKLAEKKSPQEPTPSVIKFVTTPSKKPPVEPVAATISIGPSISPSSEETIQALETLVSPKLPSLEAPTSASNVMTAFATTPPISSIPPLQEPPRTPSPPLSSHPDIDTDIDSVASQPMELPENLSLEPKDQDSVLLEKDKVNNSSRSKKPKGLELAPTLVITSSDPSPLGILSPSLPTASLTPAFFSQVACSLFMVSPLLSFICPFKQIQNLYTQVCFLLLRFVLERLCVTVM
# Method in brief: as §1
# [3] = biological target: T3, ETV2 (Homo sapiens, UniProt O00321 1-342)
# T3 sequence: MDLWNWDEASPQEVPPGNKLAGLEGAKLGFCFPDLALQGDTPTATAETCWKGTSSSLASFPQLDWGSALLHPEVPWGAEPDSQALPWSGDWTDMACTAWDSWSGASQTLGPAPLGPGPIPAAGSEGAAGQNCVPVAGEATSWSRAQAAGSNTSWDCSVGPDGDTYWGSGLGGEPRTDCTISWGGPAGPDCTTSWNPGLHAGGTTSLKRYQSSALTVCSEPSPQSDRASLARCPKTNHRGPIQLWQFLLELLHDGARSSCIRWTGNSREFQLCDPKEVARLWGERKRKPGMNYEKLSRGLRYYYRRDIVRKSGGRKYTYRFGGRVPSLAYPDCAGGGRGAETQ
# Method in brief: as §1
# [4] = biological target: ELF1 (Homo sapiens, UniProt P32519 1-619)
# Sequence of ELF1 (P32519 whole entry): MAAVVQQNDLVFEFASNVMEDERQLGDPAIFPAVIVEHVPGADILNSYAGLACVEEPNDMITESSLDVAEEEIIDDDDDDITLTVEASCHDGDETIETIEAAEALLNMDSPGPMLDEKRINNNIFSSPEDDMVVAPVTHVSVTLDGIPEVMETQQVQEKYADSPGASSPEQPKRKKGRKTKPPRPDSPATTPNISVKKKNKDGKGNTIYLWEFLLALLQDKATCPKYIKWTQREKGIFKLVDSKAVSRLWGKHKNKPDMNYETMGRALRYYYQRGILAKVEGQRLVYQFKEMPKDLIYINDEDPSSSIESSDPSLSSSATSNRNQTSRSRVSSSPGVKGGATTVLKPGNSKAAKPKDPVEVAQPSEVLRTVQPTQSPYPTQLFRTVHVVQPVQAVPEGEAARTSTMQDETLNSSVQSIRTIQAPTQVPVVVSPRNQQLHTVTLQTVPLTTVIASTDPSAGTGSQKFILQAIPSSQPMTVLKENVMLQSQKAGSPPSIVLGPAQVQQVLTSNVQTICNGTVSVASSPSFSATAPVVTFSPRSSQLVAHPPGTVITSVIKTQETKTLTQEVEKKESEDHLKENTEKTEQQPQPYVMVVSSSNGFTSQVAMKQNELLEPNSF
# Method in brief: as §1
# [5] = biological target: T4, ERF (Homo sapiens, UniProt P50548 1-548)
# T4 sequence: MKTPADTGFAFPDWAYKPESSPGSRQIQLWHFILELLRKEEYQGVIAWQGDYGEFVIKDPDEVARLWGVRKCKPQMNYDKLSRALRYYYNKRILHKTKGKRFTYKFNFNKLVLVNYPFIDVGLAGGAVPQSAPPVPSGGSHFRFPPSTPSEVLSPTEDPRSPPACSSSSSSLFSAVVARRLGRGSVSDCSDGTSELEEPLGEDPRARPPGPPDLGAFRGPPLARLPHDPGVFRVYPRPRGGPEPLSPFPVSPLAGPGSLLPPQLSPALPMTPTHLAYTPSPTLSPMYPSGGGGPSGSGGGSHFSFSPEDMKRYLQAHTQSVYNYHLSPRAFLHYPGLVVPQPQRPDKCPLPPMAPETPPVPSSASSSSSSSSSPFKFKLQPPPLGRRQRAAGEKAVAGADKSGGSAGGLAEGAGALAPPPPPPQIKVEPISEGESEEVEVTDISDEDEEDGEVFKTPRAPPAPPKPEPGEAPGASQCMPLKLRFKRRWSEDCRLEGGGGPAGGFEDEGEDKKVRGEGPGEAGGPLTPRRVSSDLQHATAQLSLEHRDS
# Method in brief: as §1
# [6] = biological target: T5, ETV3L (Homo sapiens, UniProt Q6ZN32 1-361)
# T5 sequence: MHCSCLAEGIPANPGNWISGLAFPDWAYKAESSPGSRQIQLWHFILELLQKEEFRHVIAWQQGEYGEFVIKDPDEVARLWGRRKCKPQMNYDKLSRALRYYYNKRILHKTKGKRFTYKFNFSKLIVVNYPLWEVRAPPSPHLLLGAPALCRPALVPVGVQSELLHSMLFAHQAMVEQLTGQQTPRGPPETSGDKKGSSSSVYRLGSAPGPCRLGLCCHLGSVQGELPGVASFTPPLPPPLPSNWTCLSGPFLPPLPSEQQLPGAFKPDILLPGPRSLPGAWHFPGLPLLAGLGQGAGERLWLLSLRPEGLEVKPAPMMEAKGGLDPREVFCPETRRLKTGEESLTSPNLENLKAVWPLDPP
# Method in brief: as §1
# [7] = biological target: T6, ETV7 (Homo sapiens, UniProt Q9Y603 1-341)
# T6 sequence: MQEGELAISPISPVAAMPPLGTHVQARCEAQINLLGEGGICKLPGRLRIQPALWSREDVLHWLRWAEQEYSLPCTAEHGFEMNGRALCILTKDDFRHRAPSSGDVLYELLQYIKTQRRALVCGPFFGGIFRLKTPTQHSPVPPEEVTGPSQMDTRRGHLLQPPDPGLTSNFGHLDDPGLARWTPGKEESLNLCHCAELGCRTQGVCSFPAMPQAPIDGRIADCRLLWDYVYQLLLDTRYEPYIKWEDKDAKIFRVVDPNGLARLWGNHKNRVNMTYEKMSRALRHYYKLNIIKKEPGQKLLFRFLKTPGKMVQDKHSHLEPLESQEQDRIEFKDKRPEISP
# Method in brief: as §1
# [8] = biological target: T7, EHF (Homo sapiens, UniProt Q9NZC4 1-300)
# T7 sequence: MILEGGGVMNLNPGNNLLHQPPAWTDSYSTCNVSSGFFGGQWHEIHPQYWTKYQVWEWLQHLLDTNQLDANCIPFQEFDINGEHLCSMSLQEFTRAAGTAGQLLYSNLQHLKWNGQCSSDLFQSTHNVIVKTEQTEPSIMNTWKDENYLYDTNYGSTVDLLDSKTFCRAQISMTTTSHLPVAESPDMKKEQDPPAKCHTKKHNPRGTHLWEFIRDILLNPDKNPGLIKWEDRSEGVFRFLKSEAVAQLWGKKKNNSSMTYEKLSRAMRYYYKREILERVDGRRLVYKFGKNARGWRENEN
# Method in brief: as §1
# [9] = biological target: T8, ELK3 (Homo sapiens, UniProt P41970 1-407)
# T8 sequence: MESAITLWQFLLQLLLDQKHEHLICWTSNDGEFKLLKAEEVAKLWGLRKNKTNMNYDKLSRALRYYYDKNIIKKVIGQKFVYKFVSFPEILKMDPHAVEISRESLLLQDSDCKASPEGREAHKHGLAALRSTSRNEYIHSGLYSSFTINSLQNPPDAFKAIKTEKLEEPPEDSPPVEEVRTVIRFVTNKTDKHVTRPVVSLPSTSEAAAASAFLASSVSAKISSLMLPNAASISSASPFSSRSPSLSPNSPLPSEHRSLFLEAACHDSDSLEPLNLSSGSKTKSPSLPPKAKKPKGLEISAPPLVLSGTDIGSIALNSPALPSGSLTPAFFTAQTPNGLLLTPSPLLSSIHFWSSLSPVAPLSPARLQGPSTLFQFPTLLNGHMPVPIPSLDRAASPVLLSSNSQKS
# Method in brief: as §1
# [10] = biological target: CRX (Homo sapiens, UniProt O43186 1-299)
# Sequence of CRX (O43186 whole entry): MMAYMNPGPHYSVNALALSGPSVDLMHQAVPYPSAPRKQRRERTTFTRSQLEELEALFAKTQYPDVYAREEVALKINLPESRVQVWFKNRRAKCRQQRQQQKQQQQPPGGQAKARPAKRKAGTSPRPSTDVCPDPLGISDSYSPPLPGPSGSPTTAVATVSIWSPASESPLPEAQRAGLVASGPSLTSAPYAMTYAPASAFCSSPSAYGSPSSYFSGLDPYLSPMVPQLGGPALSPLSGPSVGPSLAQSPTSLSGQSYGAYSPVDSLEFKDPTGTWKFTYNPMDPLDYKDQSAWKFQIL
# Method in brief: as §1
# [11] = biological target: T9, SPDEF (Homo sapiens, UniProt O95238 1-335)
# T9 sequence: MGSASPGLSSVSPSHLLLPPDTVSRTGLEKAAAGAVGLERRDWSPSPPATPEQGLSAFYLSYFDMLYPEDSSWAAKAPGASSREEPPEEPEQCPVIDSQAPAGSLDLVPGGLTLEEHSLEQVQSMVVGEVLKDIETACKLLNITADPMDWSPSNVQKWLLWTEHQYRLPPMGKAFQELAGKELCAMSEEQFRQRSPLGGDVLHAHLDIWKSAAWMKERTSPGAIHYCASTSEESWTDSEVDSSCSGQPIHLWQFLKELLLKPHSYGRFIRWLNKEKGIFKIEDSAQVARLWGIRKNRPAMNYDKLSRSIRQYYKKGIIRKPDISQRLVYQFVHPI
# Method in brief: as §1
sequence,measurement,setting,value
TGGGAC,binding signal,[1],"1 fold enrichment (6-mer frequency, TF over GST control)"
same,binding signal,[2],"1.03 fold enrichment (6-mer frequency, TF over GST control)"
same,binding signal,[3],"1.14 fold enrichment (6-mer frequency, TF over GST control)"
ACACAG,binding signal,[4],"1.05 fold enrichment (6-mer frequency, TF over GST control)"
same,binding signal,[2],"1.12 fold enrichment (6-mer frequency, TF over GST control)"
same,binding signal,[5],"1.04 fold enrichment (6-mer frequency, TF over GST control)"
same,binding signal,[6],"1.05 fold enrichment (6-mer frequency, TF over GST control)"
same,binding signal,[7],"1.13 fold enrichment (6-mer frequency, TF over GST control)"
TCTGAG,binding signal,[4],"1.01 fold enrichment (6-mer frequency, TF over GST control)"
same,binding signal,[8],"1.01 fold enrichment (6-mer frequency, TF over GST control)"
same,binding signal,[9],"1.01 fold enrichment (6-mer frequency, TF over GST control)"
same,binding signal,[2],"1.08 fold enrichment (6-mer frequency, TF over GST control)"
same,binding signal,[10],"1.04 fold enrichment (6-mer frequency, TF over GST control)"
same,binding signal,[6],"1.01 fold enrichment (6-mer frequency, TF over GST control)"
same,binding signal,[7],"1.05 fold enrichment (6-mer frequency, TF over GST control)"
CGGTCC,binding signal,[9],"1.03 fold enrichment (6-mer frequency, TF over GST control)"
same,binding signal,[1],"1.06 fold enrichment (6-mer frequency, TF over GST control)"
same,binding signal,[2],"1.08 fold enrichment (6-mer frequency, TF over GST control)"
same,binding signal,[11],"1.04 fold enrichment (6-mer frequency, TF over GST control)"
